In PubChem BioAssay (NCI):
The panel holds about 83,000 compounds, 20% with a hit somewhere; the sample as a whole holds those more often.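 96-well plates, one dose, 48 hours. Percent growth reported; active if below 10.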 Active and inactive are the calls of the source.

Key:
Assay in all cases: NCI-60 one-dose screen, 48 h (100 = growth as untreated, 0 = no growth, -100 = all killed)
Conditions in all cases: 10 µM
NCI-H23 lung = tested on: NCI-H23 lung
NCI-H226 lung = tested on: NCI-H226 lung
NCI-H322M lung = tested on: NCI-H322M lung
HOP-62 NSCLC = tested on: HOP-62 NSCLC
NCI-H460 lung = tested on: NCI-H460 lung
HOP-92 NSCLC = tested on: HOP-92 NSCLC
NCI-H522 lung = tested on: NCI-H522 lung
A549/ATCC NSCLC = tested on: A549/ATCC NSCLC
786-0 renal = tested on: 786-0 renal
COLO 205 colon = tested on: COLO 205 colon
DU-145 prostate = tested on: DU-145 prostate
K-562 leukemia = tested on: K-562 leukemia
MALME-3M melanoma = tested on: MALME-3M melanoma
MDA-MB-231 breast = tested on: MDA-MB-231 breast
RXF 393 renal = tested on: RXF 393 renal
SF-268 CNS = tested on: SF-268 CNS
SF-295 CNS = tested on: SF-295 CNS
SF-539 CNS = tested on: SF-539 CNS
UACC-257 melanoma = tested on: UACC-257 melanoma
M14 melanoma = tested on: M14 melanoma

Measured: growth

COc1ccc(/C=C2\SC(=S)N(CCCN3CCOCC3)C2=O)c(OC)c1
active: NCI-H226 lung -99.3%
inactive: NCI-H23 lung 98.9% | NCI-H322M lung 111% | HOP-62 NSCLC 125% | NCI-H460 lung 105% | HOP-92 NSCLC 87.1% | NCI-H522 lung 79.7% | A549/ATCC NSCLC 102% | 786-0 renal 106% | COLO 205 colon 108% | DU-145 prostate 100% | K-562 leukemia 83.8% | MALME-3M melanoma 118% | MDA-MB-231 breast 96.9% | RXF 393 renal 108% | SF-268 CNS 104% | SF-295 CNS 107% | SF-539 CNS 104% | UACC-257 melanoma 102% | M14 melanoma 95.6%

c1ccc(C2CCCCC2)c(OCCCCCN2CCNCC2)c1
inactive: NCI-H23 lung 71.2% | NCI-H226 lung 84.7% | NCI-H322M lung 72.6% | HOP-62 NSCLC 78.9% | HOP-92 NSCLC 29.4% | NCI-H522 lung 60.8% | A549/ATCC NSCLC 53% | 786-0 renal 60.1% | DU-145 prostate 72.8% | MALME-3M melanoma 43% | MDA-MB-231 breast 15.9% | RXF 393 renal 36.4% | SF-268 CNS 70.7% | SF-295 CNS 63.5% | SF-539 CNS 68.7% | UACC-257 melanoma 19.9%
active: NCI-H460 lung 4.61% | COLO 205 colon -74.6% | K-562 leukemia -13.1% | M14 melanoma -66.5%

FC(F)(F)c1ccc(-c2cnc(Cl)nc2NCc2cc(C(F)(F)F)cc(C(F)(F)F)c2)cc1
active: NCI-H23 lung 1.54% | NCI-H226 lung 7.69% | NCI-H460 lung 3.48% | HOP-92 NSCLC -35.3% | NCI-H522 lung -4.24% | COLO 205 colon -51.1% | MDA-MB-231 breast -28.6% | SF-295 CNS -18.8%
inactive: NCI-H322M lung 37.8% | HOP-62 NSCLC 33.4% | A549/ATCC NSCLC 15.8% | 786-0 renal 11.5% | DU-145 prostate 18.8% | K-562 leukemia 16.3% | MALME-3M melanoma 33.6% | RXF 393 renal 23.3% | SF-268 CNS 25.3% | SF-539 CNS 33.1% | UACC-257 melanoma 38.2% | M14 melanoma 41%

O=c1oc2cc(OS(=O)(=O)C3CC3)ccc2c2c1CCCCCC2
inactive: NCI-H23 lung 70.4% | NCI-H226 lung 67.2% | NCI-H322M lung 104% | HOP-62 NSCLC 83.2% | NCI-H460 lung 86.2% | HOP-92 NSCLC 85.2% | NCI-H522 lung 79.2% | A549/ATCC NSCLC 69.6% | 786-0 renal 93% | COLO 205 colon 40.9% | DU-145 prostate 91.4% | K-562 leukemia 51.2% | MALME-3M melanoma 95.3% | MDA-MB-231 breast 78.3% | RXF 393 renal 88.3% | SF-268 CNS 94.4% | SF-295 CNS 75.3% | SF-539 CNS 82.2% | UACC-257 melanoma 92.8% | M14 melanoma 81.4%

CCCCCCCC/C=C/CCCCCCCCC1=NCCN1CCO
inactive: NCI-H23 lung 76.5% | NCI-H226 lung 86.9% | NCI-H322M lung 55.5% | HOP-62 NSCLC 75.9% | NCI-H522 lung 76.7% | A549/ATCC NSCLC 77.5% | 786-0 renal 75% | COLO 205 colon 70.7% | DU-145 prostate 84.7% | MALME-3M melanoma 85.8% | MDA-MB-231 breast 68.3% | RXF 393 renal 56.8% | SF-268 CNS 77.3% | SF-295 CNS 39.6% | SF-539 CNS 75.6% | UACC-257 melanoma 83.5% | M14 melanoma 74%
active: NCI-H460 lung -34% | HOP-92 NSCLC -5.31% | K-562 leukemia -11.8%

C[C@@H]1N=C(c2ccc(Br)cc2)Nc2nc3ccccn3c2C1=O
inactive: NCI-H23 lung 53.7% | NCI-H226 lung 68.3% | NCI-H322M lung 74% | HOP-62 NSCLC 55.8% | NCI-H460 lung 32.5% | HOP-92 NSCLC 59.5% | NCI-H522 lung 34.8% | A549/ATCC NSCLC 54.7% | 786-0 renal 83.1% | COLO 205 colon 26.3% | DU-145 prostate 87.7% | K-562 leukemia 24.3% | MALME-3M melanoma 51.8% | MDA-MB-231 breast 52.7% | RXF 393 renal 68.2% | SF-268 CNS 83.4% | SF-295 CNS 40.9% | SF-539 CNS 74.6% | UACC-257 melanoma 69.9% | M14 melanoma 31.8%

CC(C)c1[nH]nc2c(NCc3ccc(-c4ccccn4)cc3)nc(SCCN(C)C)nc12
inactive: NCI-H322M lung 17% | 786-0 renal 11.3% | DU-145 prostate 11.4%
active: NCI-H23 lung -23.8% | NCI-H226 lung 2.16% | HOP-62 NSCLC -11.2% | NCI-H460 lung 8% | HOP-92 NSCLC -15.9% | NCI-H522 lung -48.3% | A549/ATCC NSCLC 8.6% | COLO 205 colon -42% | K-562 leukemia 5.19% | MALME-3M melanoma -52.2% | MDA-MB-231 breast 1.25% | RXF 393 renal -69.1% | SF-268 CNS 6.37% | SF-295 CNS 2.15% | SF-539 CNS -43.5% | UACC-257 melanoma -4.44% | M14 melanoma -32.9%

COc1cccc(C(=O)NNc2nc(N3CCN(C4CCCCC4)CC3)nc(N3CCN(C(c4ccccc4)c4ccccc4)CC3)n2)c1
inactive: NCI-H23 lung 41.5% | NCI-H226 lung 73.7% | NCI-H322M lung 74.5% | HOP-62 NSCLC 45.2% | NCI-H460 lung 46.1% | HOP-92 NSCLC 45.5% | NCI-H522 lung 60.5% | A549/ATCC NSCLC 35.8% | 786-0 renal 53% | COLO 205 colon 14.2% | DU-145 prostate 87.5% | K-562 leukemia 11.5% | MDA-MB-231 breast 57.2% | RXF 393 renal 64.7% | SF-268 CNS 51.1% | SF-295 CNS 77.3% | SF-539 CNS 61.7% | UACC-257 melanoma 23.1% | M14 melanoma 42.5%
active: MALME-3M melanoma 9.41%

CC(=O)n1nc(C(=O)OC(C)(C)C)c2cc(F)c(F)cc21
inactive: NCI-H23 lung 101% | NCI-H226 lung 105% | NCI-H322M lung 102% | HOP-62 NSCLC 99% | NCI-H460 lung 102% | HOP-92 NSCLC 83% | NCI-H522 lung 83.2% | A549/ATCC NSCLC 95.9% | 786-0 renal 97.5% | COLO 205 colon 103% | DU-145 prostate 102% | K-562 leukemia 110% | MALME-3M melanoma 98.7% | MDA-MB-231 breast 94% | RXF 393 renal 126% | SF-268 CNS 101% | SF-295 CNS 101% | SF-539 CNS 104% | UACC-257 melanoma 113% | M14 melanoma 90.9%

CCOC(=O)CNC(=O)Nc1ccc(Oc2ccc(NC(=O)NCC(=O)OCC)cc2)cc1
inactive: NCI-H23 lung 104% | NCI-H226 lung 98.8% | NCI-H322M lung 96.3% | HOP-62 NSCLC 96.1% | NCI-H460 lung 101% | HOP-92 NSCLC 92.2% | NCI-H522 lung 96.2% | A549/ATCC NSCLC 90.6% | 786-0 renal 105% | COLO 205 colon 105% | DU-145 prostate 112% | K-562 leukemia 105% | MALME-3M melanoma 102% | MDA-MB-231 breast 108% | RXF 393 renal 91.6% | SF-268 CNS 104% | SF-295 CNS 93% | SF-539 CNS 86.7% | UACC-257 melanoma 96.2% | M14 melanoma 101%

N#Cc1cnc2ccc(NCc3cnc[nH]3)cc2c1Nc1ccc(F)c(Cl)c1
active: NCI-H322M lung 1.96%
inactive: NCI-H23 lung 78.8% | NCI-H226 lung 88.2% | HOP-62 NSCLC 94.3% | NCI-H460 lung 62.5% | HOP-92 NSCLC 51.9% | NCI-H522 lung 10.2% | A549/ATCC NSCLC 70.9% | 786-0 renal 65.7% | COLO 205 colon 96.9% | DU-145 prostate 39.5% | K-562 leukemia 66.8% | MALME-3M melanoma 110% | MDA-MB-231 breast 78% | RXF 393 renal 52.8% | SF-268 CNS 63.2% | SF-295 CNS 94.4% | SF-539 CNS 92.1% | UACC-257 melanoma 84.3% | M14 melanoma 72.1%

COc1cccc2c1O/C(=C\c1ncc([N+](=O)[O-])n1C)C2=O
active: NCI-H23 lung -20.4% | NCI-H226 lung -16.4% | HOP-62 NSCLC -28.5% | NCI-H460 lung -34.1% | HOP-92 NSCLC -36.8% | NCI-H522 lung -56.8% | A549/ATCC NSCLC -23.8% | 786-0 renal -28.7% | COLO 205 colon -57.8% | DU-145 prostate -11.9% | K-562 leukemia 0.449% | MALME-3M melanoma -53% | MDA-MB-231 breast -19.6% | RXF 393 renal -66.2% | SF-268 CNS -31.3% | SF-295 CNS -10.4% | SF-539 CNS -53% | UACC-257 melanoma -50.5% | M14 melanoma -61.8%
inactive: NCI-H322M lung 23.9%

COc1ccc2c(=O)cc(C(Cl)(Cl)Cl)oc2c1
active: NCI-H23 lung -18.4% | NCI-H226 lung -29.2% | NCI-H322M lung -17.6% | HOP-62 NSCLC -14.8% | NCI-H460 lung -7.69% | HOP-92 NSCLC -26.1% | NCI-H522 lung -51.7% | A549/ATCC NSCLC -0.889% | 786-0 renal 8.97% | COLO 205 colon -88.4% | DU-145 prostate 0.575% | K-562 leukemia -12.7% | MALME-3M melanoma -87.5% | MDA-MB-231 breast -31.1% | RXF 393 renal -72.1% | SF-268 CNS -36.4% | SF-295 CNS -31.1% | SF-539 CNS -27.4% | UACC-257 melanoma -48.9% | M14 melanoma -67.1%

O=C(NCCc1nccs1)c1cnc2c(S)cccc2c1
inactive: NCI-H23 lung 34.2% | NCI-H226 lung 46.1% | NCI-H322M lung 29.7% | HOP-62 NSCLC 29.3% | HOP-92 NSCLC 54.5% | A549/ATCC NSCLC 12.6% | 786-0 renal 47% | DU-145 prostate 22.9% | MALME-3M melanoma 40.1% | MDA-MB-231 breast 13.6% | SF-268 CNS 37.7% | SF-295 CNS 38.8% | SF-539 CNS 22.8% | UACC-257 melanoma 17.7% | M14 melanoma 10.7%
active: NCI-H460 lung 0.683% | NCI-H522 lung -65.7% | COLO 205 colon -52.4% | K-562 leukemia 4.3% | RXF 393 renal 9.59%

COc1ccc2nc(C)cc(Nc3ccc(Cl)cc3)c2c1
inactive: NCI-H23 lung 104% | NCI-H226 lung 99.9% | NCI-H322M lung 95.1% | HOP-62 NSCLC 104% | NCI-H460 lung 91.8% | HOP-92 NSCLC 156% | NCI-H522 lung 105% | A549/ATCC NSCLC 92.2% | 786-0 renal 109% | COLO 205 colon 107% | DU-145 prostate 102% | K-562 leukemia 97.9% | MALME-3M melanoma 114% | MDA-MB-231 breast 115% | RXF 393 renal 118% | SF-268 CNS 103% | SF-295 CNS 108% | SF-539 CNS 104% | UACC-257 melanoma 99.4% | M14 melanoma 100%
